# An excerpt weighted towards active compounds, which were near 7.9% of everything screened.
# MARV entry inh: qHTS for inhibitors of binding or entry into cells for Marburg Virus; Marburg virus pseudotyped entry inhibition, cell reporter; 300,000 tested, 1.8% active; Potency, µM (titrated, usually from 37.8 µM), for inactives: top-dose activity change, negative = inhibition, hits mostly inhibitors; AID 540276, 2011; calls by dose curve; tested in HEK293 cells; note: potency is the fitted concentration of half-maximal effect
# LASV entry inh: qHTS for Inhibitors of binding or entry into cells for Lassa Virus; Lassa virus pseudotype entry inhibition, cell reporter; Potency, µM (top dose mostly 37.9 µM), inactives show at the top dose activity change, negative = inhibition, usual class: inhibitors; 300,000 tested, 1.2% active; calls by dose curve; tested in HEK293 cells; note: potency is the fitted concentration of half-maximal effect; nearly all actives have a fitted effect of over 50% in size
# HCMV antiviral: qHTS Assay for inhibitors of the human cytomegalovirus (HCMV) | HFF cells, HCMV-luciferase reporter, 72 h; active compounds read low | activity change, negative = inhibition, % at 57.5 µM | 410,000 tested, 4.5% active; in the data active = activity change below about -60%; inconclusive = no clear call, values can overlap the other calls; inactive = above about -39%
#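 Cell-based, HFFs, 1000 cells/well, 16 h 37C; cpds in DMSO + HCMV-luc, MOI 1 PFU/cell; 72 h 37C; OneGlo luminescence after 5 min RT; norm. to buffer vs Salinomycin 10uM.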
# HCV inhibitor: qHTS Assay for Inhibitors of Hepatitis C Virus (HCV). Huh7.5.1 HCVcc-Cre infection, luciferase reporter, 44 h. Potency, µM (top dose mostly 41.8 µM), for the others: at the highest dose activity change, negative = inhibition, most hits filed as inhibitors. 340,000 tested, 3.4% active. AID 651820, 2012; active = well fitted inhibition curve with a large enough effect; inconclusive = small, poorly fitted or top-dose-only effect, or another doubt; inactive = no such curve, though single readings can be large or run the other way; note: potency is the fitted concentration of half-maximal effect
#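 Infectious HCVcc-Cre (~0.5 moi) was added to cells just after compound, with cells seeded 4 h earlier at 1,000 per well. Luciferase activity after 44 h culture reported infection; substrate was incubated 15 min at room temperature before reading.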
# FMDV inh: High Throughput Screening for Foot and Mouth Disease Virus Antivirals | FMDV antiviral cell-based qHTS | Potency, µM (titrated, usually from 57.9 µM), for the others: top-dose activity change, negative = inhibition, usual class: inhibitors | 410,000 tested, 1.2% active | AID 1159524, 2015; calls by dose curve; tested in HEK293T cells; note: read-out not given here; potency is the fitted concentration of half-maximal effect; nearly all actives have a fitted effect of over 45% in size
# Starred values were filed as active, the others as inactive; ? = inconclusive; · = not tested or not shown; [ ] = another dose, or the depositor's remark. % is set by controls: 0 for no effect and ±100 for the full control effect.
SMILES,MARV entry inh,LASV entry inh,HCMV antiviral,HCV inhibitor,FMDV inh
O=C(/C=C/c1ccc(Cl)cc1Cl)c1ccc[nH]1,·,·,44,1%,58%
COc1ccccc1Nc1ccc(C(=O)O)cc1[N+](=O)[O-],7%[46.1 µM],6%[46.1 µM],0,3%,10%
COC(=O)c1ccc2nc(Nc3nc4c(F)cc(F)cc4s3)sc2c1,7.3µM*,3.2µM*,-70*,2%,0.25µM*
CCC(=O)c1ccc(O)c(CC=C(C)C)c1,-1%[46.1 µM],8%,-64*,-17%,?
CCc1nc(N2CCN(S(=O)(=O)c3ccc(Br)cc3)CC2)c2c(C)c(C)sc2n1,6%,-40%,-4,13µM*,·
CCCCOc1ccc(/C=C/C(=O)Nc2ccc([N+](=O)[O-])cc2C)cc1,-7%,0%,-12,?,0%
Cc1ccc(Cl)cc1NCc1nnc2n1CCCCC2,·,1%[46.1 µM],-25,·,21%
O=C(NCc1ccc(F)cc1Cl)c1cc(=O)[nH]c2ccc(S(=O)(=O)N3CCCCC3)cc12,·,1%[46.1 µM],-14,·,-14%
CC(C)CO/N=C1\C[C@@H](O)[C@@H](O)[C@@H]2[C@@H]3C(=O)N(c4cccc(Oc5ccccc5)c4)C(=O)[C@@H]3CC[C@@H]12,-1%[14.2 µM],·,·,·,·
CCOc1ccc(S(=O)(=O)Nc2cccc(-c3ccc(OCC)nn3)c2)cc1,·,-22%[46.1 µM],?,·,-21%
COc1cc(/C=C2\CCC/C(=C\c3ccc(O)c(OC)c3)C2=O)ccc1O,?,?,-101*,13µM*,?
CCC(=O)N1CCN(c2nc(C)nc3sc(C)c(C)c23)CC1,5%,-6%,-68*,?,·
c1ccc(Sc2cccc3ccccc23)c(CNC2=NCCN2)c1,6%,8%,-67*,?,?
Cc1ccc2[nH]c(C(=O)Nc3ccccc3)cc2c1,?,20%[46.1 µM],59,·,14%
O=C(O)c1cn(-c2ccc(F)cc2)c2cc(Cl)c(F)cc2c1=O,1%[46.1 µM],-1%[46.1 µM],-61*,0%,-12%
CCCC(=O)Oc1c(Sc2ccc(C)cc2)c(C)nn1-c1ccccc1,?,19%[46.1 µM],-7,·,-9%
COC(=O)c1c(C)oc2c1cc(NS(=O)(=O)c1c(C)cc(C)cc1C)c1ccccc12,?,?,9,·,0%
CCc1ccccc1NC(=O)Cn1c(=O)n(CC(=O)NCCc2ccccc2)c(=O)c2ccccc21,4%[46.1 µM],5%[46.1 µM],9,·,-15%
CCN(CC)S(=O)(=O)c1ccc(NC(=O)CN(c2ccccc2)S(=O)(=O)N(C)C)cc1,-6%[46.1 µM],?,-89*,·,-23%
COc1cc(C2CC(=O)Nc3ccc4ccccc4c32)ccc1OC(=O)C(C)C (stereo not drawn),-12%[46.1 µM],-4%[46.1 µM],-1,·,-19%
CC1=C(C(=O)N2CCCCCC2)CC(CC(=O)NCCc2ccccn2)C(=O)N1CCCN1CCCC1=O (stereo not drawn),·,·,-84*,·,·
Cc1nn(Cc2ccc(Cl)c(Cl)c2)c(C)c1NC(=O)c1cc(CC(C)C)on1,·,·,-31,11µM*,?
CCOc1cccc(C2c3c(oc4ccc(F)cc4c3=O)C(=O)N2CCOC)c1 (stereo not drawn),5%[46.1 µM],15%[46.1 µM],-25,·,-15%
O=C(Oc1ccc(Cl)c2cccnc12)N1CCCCCC1,20%,18%,-100*,-25%,-11%
O=C1Nc2ccccc2/C1=C\C(=O)c1ccccc1,·,·,-30,17%,32µM*
SMILES,MARV entry inh,LASV entry inh,HCMV antiviral,HCV inhibitor,FMDV inh
Cc1ccccc1OCCNc1cc(N2CCN(CCO)CC2)ccc1[N+](=O)[O-],?,-26%,-38,?,0%
COc1cc(CC(=O)Nc2ccc(Cl)c(C(F)(F)F)c2)cc(OC)c1OC,?,?,-23,?,?
COc1ccc(C(=O)O/N=C(\N)c2ccccn2)cc1,?,?,?,4%,2µM*
CCOC(=O)C1CCCN(S(=O)(=O)c2cc(C(=O)OC)n(C)c2)C1 (stereo not drawn),·,·,-60*,6.3µM*,?
COc1cccc(CN2CCC(C(=O)Nc3ccc(-c4cccc(C)c4)cc3)CC2)c1O,·,·,-13,10µM*,?
COC(=O)C1=CN(c2ccc(OC)cc2)C=C(C(=O)OC)C1c1cccc(F)c1,·,·,-8,?,-1%
Cc1nn2c(NCCCN(C)C)c3c(nc2c1-c1ccccc1)CCC3,-23%,-15%,-13,?,-6%
CO/N=C(\C(=O)N[C@@H]1C(=O)N2C(C(=O)O)=C(CSc3nc(=O)c(O)nn3C)CS[C@H]12)c1csc(N)n1,·,·,·,·,-18%
Cc1cc(C)cc(Oc2ccc(N)cc2)c1,-13%,?,32,2µM*,8%
Cc1ccc(OCCNCc2ccccc2)c(C)c1,-1%,1%,-8,-18%,25%
CCOc1ccccc1NC(=O)CSc1ccc(-c2sc(C)nc2C)nn1,?,?,?,?,25µM*
CCC(=O)C1=C(c2ccc(OC)c(OC)c2)N(C(=O)CC)n2c(CC)nnc2S1,·,-27%[46.1 µM],-63*,·,?
Cn1c(COc2ccccc2)nnc1SCCSc1nnc(COc2ccccc2)n1C,2%,-7%,-65*,?,-18%
COc1ccc(C)cc1NC(=O)c1cc(S(=O)(=O)N2CCC(C)CC2)cn1C,·,26%[46.1 µM],?,·,-17%
Cc1ccc(Cl)cc1N1CCN(c2ncnc3onc(C)c23)CC1,·,?,-13,·,?
O=C(Nc1ccc(F)c(F)c1)C1CCN(S(=O)(=O)c2cccc3nonc23)CC1,-2%[46.1 µM],-9%,-77*,?,20µM*
O=C(CSc1ncnc2c1nnn2-c1ccc(F)cc1)NCC1CCCO1 (stereo not drawn),-29%,-18%,-13,-3%,16µM*
Cc1[nH]c2ccc(C(=O)NCCCN(C)C3CCCCC3)cc2c1C,?,17%[46.1 µM],-62*,-13%,-6%
CC(=O)c1ccc(NC(=O)c2ncn(-c3ccccc3)n2)cc1,?,16%[46.1 µM],67,·,55%
COCC(C)N=C1SCCN1Cc1ccccc1 (stereo not drawn),-9%[46.1 µM],-1%[46.1 µM],-9,11%,7%
COc1ccc(-c2cc(C(F)(F)F)nc(SCCC(=O)Nc3ccc(F)cc3F)n2)cc1,-4%[46.1 µM],-2%[46.1 µM],-27,·,-23%
NC(=O)c1ccccc1NC(=O)NC1CCCCC1,3%,-8%,-2,13%,4%
COc1ccc(/C=C2\SC(=O)N(CCNC(=O)Cc3coc4cc(OC)ccc34)C2=O)cc1,13%,-19%,-103*,?,0%
CCOC(=O)c1c(NC(=O)c2cccs2)sc2c1CCCC2,0%,-13%,-26,?,-1%
Cn1nnnc1SCc1nc2scc(-c3ccc(Cl)cc3)c2c(=O)[nH]1,·,·,-70*,?,-19%
CNC(=O)c1ccc(Nc2nnc(-c3ccc(C)c(S(=O)(=O)NC(C)(C)C)c3)c3ccccc23)cc1,·,-16%[46.1 µM],11,·,10%
Cc1ccc(-n2c(SCC(=O)Nc3ccc4c(c3)OCO4)nc3c([nH]c4ccccc43)c2=O)cc1,·,-22%[46.1 µM],-40,·,13%
